Measured values published in PubChem BioAssay (NCI).
About 79,000 compounds went through this panel and 15% of them were active in at least one assay; those are over-represented in the sample as a whole. The source made the active and inactive calls. Rule as the data show it: active = growth inhibition above about 70%; inactive = the rest.

Assay: NCI Yeast Anticancer Drug Screen. Data for the rad50 strain (AID 155);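 also: 0% = growth of vehicle-only cultures of the same strain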
Conditions: S. cerevisiae rad50 strain growth inhibition; at 1.2 µM; stronger effect = higher value
Method in brief: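 Yeast carrying a defined DNA repair defect were exposed to test compounds, and growth was compared with vehicle-treated controls to give percent inhibition.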

| SMILES | growth inhibition |
| --- | --- |
| CC1CCN(CCC(=O)c2ccc(Cl)cc2)CC1 | 12% (inactive) |
| CCCCCCCCCCCCCCC(C(=O)[O-])[n+]1ccccc1 (stereo not given) | 3% (inactive) |
| CNC1C(OC2C(OC3C(O)C(O)C(N=C(N)N)C(O)C3N=C(N)N)OC(C)C2(O)CO)OC(CO)C(O)C1O (stereo not given) | -2% (inactive) |
| O=C(O)c1ccccc1-c1ccccc1C(=O)Nc1ccc2c(c1)Cc1ccccc1-2 | 6% (inactive) |
| O=[N+]([O-])c1cccc2nc3ccccc3c(NCCCN3CCOCC3)c12 | 89% (active) |
| C=CC(C)(O)CCC1C(=C)C(O)CC2C(C)(C)CCCC12C (stereo not given) | 15% (inactive) |
| CN1c2ccc(Cl)cc2C(=O)NC1c1ccc([N+](=O)[O-])s1 (stereo not given) | 20% (inactive) |
| [O-][n+]1c2ccc(O)cc2nc2ccc(Br)cc21 | 2% (inactive) |
| O=C1c2ccccc2-c2nc3ccccc3nc21 | -6% (inactive) |
| CCCCN1C(=O)N(c2ccc(OCC)cc2)C2N(CCCC)C1C(C)(C)C2(C)C (stereo not given) | -17% (inactive) |
| CO[C@H]1C[C@](C)(O)Cc2cc3c(c(O)c21)C(=O)c1c(O)cc2c(c1C3=O)O[C@@H]1O[C@@]2(C)[C@H](O)[C@@H](N(C)C)[C@@H]1O | -44% (inactive) |
| COc1cc2c(cc1[N+](=O)[O-])C(=O)C(Br)(Br)CCC2 | 42% (inactive) |
| O=C1OC(CCl)CN1/N=C/c1ccc([N+](=O)[O-])o1 (stereo not given) | -10% (inactive) |
| CN(C)CCOc1ccc2c(c1)C/C(=C/c1ncc([N+](=O)[O-])n1C)C2=O | 40% (inactive) |
| CCCCCCCCCCCCCCCCCCN(C)CC(COP(=O)([O-])OCC[N+](C)(C)C)OC (stereo not given) | 8% (inactive) |
